The panel holds about 83,000 compounds, 20% with a hit somewhere; the sample as a whole holds those more often.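 How to read the values: 0–100, growth inhibition (40 = 60% inhibited); 0, no net growth; -100 to 0, cell death (-40 = 40% of starting cells died; -100 = all dead).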 The source made the active and inactive calls. How the source made its calls: active means growth percent below 10; inactive means the rest.
Each compound was assayed on NCI-H460 lung (assay: NCI-60 one-dose screen, 48 h (100 = growth as untreated, 0 = no growth, -100 = all killed)). Conditions: 10 µM unless noted.

SMILES | growth
FC(F)(F)c1cc(-c2nnc3n2N=C(Cl)CS3)cc(C(F)(F)F)c1 | 107% (inactive)
Cc1cc(O)c2cc3c(O)c(O)ccc3cc2c1 | 125% (inactive)
COc1ccc(-c2nc3ccccc3n3cccc23)cc1 | 112% (inactive)
CCOC(=O)c1cc(C(=O)OCC)c(C)nc1C | 111% (inactive)
CN1C(=O)N(C)C2C1NN=c1s/c(=C\c3ccc(Br)cc3)c(=O)n12 (configuration not stated) | 13.4% (inactive)
O=C1OCC2=C1C(c1ccccc1)c1cc3c(cc1N2CCO)OCO3 (configuration not stated) | -3.16% (active)
CCC1N=C(N)N=C(N)N1c1ccc(Cl)cc1 (configuration not stated) | 39.1% (inactive)
COc1cc(OC)cc(-c2ccc(-c3ccc(C(=N)N)s3)s2)c1 | -71.6% (active)
Cc1cccc(N=NC(=S)NNc2cccc(C)c2)c1 | 112% (inactive)
CCn1c(Cc2ccccc2Nc2c(Cl)cccc2Cl)nnc1SCC(=O)Nc1cccc(OC)c1 | 84.8% (inactive)
NC(=S)N1N=C(c2ccc(Cl)cc2)CC1c1cc2ccccc2[nH]c1=O (configuration not stated) | 108% (inactive)
COc1ccc(Oc2nc(Nc3ccc(N4CCOCC4)cc3)ncc2NC(=O)Nc2cccc(OC)c2)cc1 | 41.5% (inactive)
Clc1cccc(CNc2c3ccccc3nc3ccccc23)c1 | 14.2% (inactive)
O=C1OCC2=C1C(c1ccccc1)c1cc3c(cc1N2CCO)CCC3 (configuration not stated) | -37.3% (active)
C=C1C(=O)O[C@H]2[C@H]1CC/C(COC(=O)NCc1[nH]nc3ccccc13)=C\CC[C@@]1(C)O[C@@H]21 | 28.6% (inactive)
CC(=O)Oc1c(Cl)c(Cl)c(Cl)c(Cl)c1Cl | 105% (inactive)

SMILES | growth
Cc1ccc(C(CN(C)C)C(=O)c2ccccc2)cc1 (configuration not stated) | 71.7% (inactive)
CCOC(=O)C(CCCCC(NC(C)=O)(C(=O)OCC)C(=O)OCC)(NC(C)=O)C(=O)OCC | 103% (inactive)
O=[N+]([O-])c1ccc(SSc2ccc([N+](=O)[O-])cc2Cl)c(Cl)c1 | 92.2% (inactive)
COc1cc(/C=C2\CN(C(=O)OC(C)(C)C)C/C(=C\c3ccc(O)c(OC)c3)C2=O)ccc1O | 91.7% (inactive)
CNCCCn1c2c(c3ccc(Cl)cc3c1=O)C(=O)c1cc(OC)cnc1-2 | -77.3% (active)
O=C(/C=C/c1ccccc1)c1c[nH]c2ccccc2c1=O | -32.8% (active)
C[C@@H]1N=C(c2ccc3ccccc3c2)Nc2nc3ccccn3c2C1=O | 15.2% (inactive)
CC(=O)Nc1ccc(/C=N/N2CCCCCC2)cc1 | 106% (inactive)
COc1cc(C2CC(=O)Nc3c2cnn3C)cc(OC)c1OC (configuration not stated) | 117% (inactive)
COc1cc2c(c(OC)c1O)C(=O)C(OC)C(c1ccc(O)c(O)c1)O2 (configuration not stated) | 4.55% (active)
CCOC(=O)C1C(=O)C=C(c2ccccc2)CC1c1sc(N(C)Cc2ccccc2)nc1Cl (configuration not stated) | 93.3% (inactive)
CC(C)[C@@H]1C=C2CC[C@H]3[C@](C)(CN)CCC[C@]3(C)[C@H]2CC1 | -69.7% (active)
CCNC(=O)c1ccc2c(c1)nc(-c1ccc(Cl)cc1)n2-c1cc(C(C)(C)C)[nH]n1 | 36.7% (inactive)
CCc1c(C)c2ccc(O)c(-c3cc(-c4ccccc4)c(C#N)c(=O)[nH]3)c2oc1=O | 112% (inactive)
C=C(C)[C@@H]1CC[C@]2(C(=O)NS(=O)(=O)c3ccccc3)CC[C@]3(C)[C@H](CC[C@@H]4[C@@]5(C)CC[C@H](OC(=O)NS(=O)(=O)c6ccccc6)C(C)(C)[C@@H]5CC[C@]43C)[C@@H]12 | -53.8% (active)

These compounds were tested on HOP-92 NSCLC in the same assay as above. Conditions: 10 µM unless noted.

SMILES | growth
FC(F)(F)c1cc(-c2nnc3n2N=C(Cl)CS3)cc(C(F)(F)F)c1 | 102% (inactive)
COc1cc(OC)cc(-c2ccc(-c3ccc(C(=N)N)s3)s2)c1 | -71% (active)
CCOC(=O)C(CCCCC(NC(C)=O)(C(=O)OCC)C(=O)OCC)(NC(C)=O)C(=O)OCC | 94.9% (inactive)
N=C(N)c1ccc(-c2ccc(-c3ccco3)o2)cc1F | -20% (active)

What follows are compounds tested on NCI-H522 lung in the same assay as above. Conditions: 10 µM unless noted.

SMILES | growth
COc1ccc(/C=C/c2nc3ccccc3c(=O)n2-c2ccc(C#Cc3ccc(C(C)(C)C)cc3)cc2C)c(OC)c1 | 70.2% (inactive)
Cc1cc(O)c2cc3c(O)c(O)ccc3cc2c1 | 88.6% (inactive)
COc1ccc(-c2nc3ccccc3n3cccc23)cc1 | 101% (inactive)
CCOC(=O)c1cc(C(=O)OCC)c(C)nc1C | 103% (inactive)
CN1C(=O)N(C)C2C1NN=c1s/c(=C\c3ccc(Br)cc3)c(=O)n12 (configuration not stated) | -14.6% (active)
CCC1N=C(N)N=C(N)N1c1ccc(Cl)cc1 (configuration not stated) | 90.9% (inactive)
Cc1cccc(N=NC(=S)NNc2cccc(C)c2)c1 | 95.4% (inactive)
CCn1c(Cc2ccccc2Nc2c(Cl)cccc2Cl)nnc1SCC(=O)Nc1cccc(OC)c1 | 42.6% (inactive)
NC(=S)N1N=C(c2ccc(Cl)cc2)CC1c1cc2ccccc2[nH]c1=O (configuration not stated) | 84.2% (inactive)
CC(C)c1nc2ccccc2n1CC(=O)N/N=C/c1cccc(O)c1 | 86.6% (inactive)
Clc1cccc(CNc2c3ccccc3nc3ccccc23)c1 | 41.7% (inactive)
O=C1OCC2=C1C(c1ccccc1)c1cc3c(cc1N2CCO)CCC3 (configuration not stated) | -31.4% (active)
C=C1C(=O)O[C@H]2[C@H]1CC/C(COC(=O)NCc1[nH]nc3ccccc13)=C\CC[C@@]1(C)O[C@@H]21 | -68.6% (active)
CC(=O)Oc1c(Cl)c(Cl)c(Cl)c(Cl)c1Cl | 90.2% (inactive)
CC(=O)Nc1c(Br)cc2c(c1Br)Cc1cc(Br)ccc1-2 | 76% (inactive)
Cc1ccc(C(CN(C)C)C(=O)c2ccccc2)cc1 (configuration not stated) | -66.4% (active)

SMILES | growth
COc1cc(/C=C2\CN(C(=O)OC(C)(C)C)C/C(=C\c3ccc(O)c(OC)c3)C2=O)ccc1O | 64.5% (inactive)
O=S1(=O)NCCN1CCNc1nccc(-c2c(-c3cccc(O)c3)nc3sccn23)n1 | 87.2% (inactive)
CNCCCn1c2c(c3ccc(Cl)cc3c1=O)C(=O)c1cc(OC)cnc1-2 | 10.1% (inactive)
O=C(/C=C/c1ccccc1)c1c[nH]c2ccccc2c1=O | 0.426% (active)
C[C@@H]1N=C(c2ccc3ccccc3c2)Nc2nc3ccccn3c2C1=O | 29.4% (inactive)
COc1ccc2[nH]cc(C3(c4c[nH]c5ccc(OC)cc45)C(=O)Nc4ccc(F)cc43)c2c1 | 78.5% (inactive)
CC(=O)Nc1ccc(/C=N/N2CCCCCC2)cc1 | 103% (inactive)
COc1cc(-c2nn(C(=O)NCCN3CCN(C)CC3)cc2-c2ccncc2)ccc1Cl | 75.3% (inactive)
COc1cc(C2CC(=O)Nc3c2cnn3C)cc(OC)c1OC (configuration not stated) | 101% (inactive)
COc1cc2c(c(OC)c1O)C(=O)C(OC)C(c1ccc(O)c(O)c1)O2 (configuration not stated) | -11.9% (active)
CCOC(=O)C1C(=O)C=C(c2ccccc2)CC1c1sc(N(C)Cc2ccccc2)nc1Cl (configuration not stated) | 73.5% (inactive)
CC(C)[C@@H]1C=C2CC[C@H]3[C@](C)(CN)CCC[C@]3(C)[C@H]2CC1 | 86.7% (inactive)
CC1(C)CN(CCNc2nccc(-c3c(-c4cccc(O)c4)nc4sccn34)n2)S(=O)(=O)N1 | 65.1% (inactive)
CCNC(=O)c1ccc2c(c1)nc(-c1ccc(Cl)cc1)n2-c1cc(C(C)(C)C)[nH]n1 | 32.3% (inactive)
CCc1c(C)c2ccc(O)c(-c3cc(-c4ccccc4)c(C#N)c(=O)[nH]3)c2oc1=O | 109% (inactive)
C=C(C)[C@@H]1CC[C@]2(C(=O)NS(=O)(=O)c3ccccc3)CC[C@]3(C)[C@H](CC[C@@H]4[C@@]5(C)CC[C@H](OC(=O)NS(=O)(=O)c6ccccc6)C(C)(C)[C@@H]5CC[C@]43C)[C@@H]12 | 16.7% (inactive)
